Measured values: PubChem BioAssay AID602340 (Broad Institute, 2012)
Out of some 330,000 compounds screened, about 2,600 (0.79%) were called active.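 How the source made its calls: active means mean ATP rescue above about 67%, or every replicate alone reaching that limit (limit read from the data, passing the limit was not always enough); inconclusive means no clear call, values can overlap the other calls; inactive means mean under the limit and some replicate under it.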 The full list was thinned out, with actives kept by preference.

assay: protection of differentiated C2C12 cells from simvastatin – single point, plate reader, primary screen (AID 602340); conditions: C2C12 myotubes + simvastatin, ATP luminescence, 48 h; at 7.49 µM; stronger effect = higher value; scaled: DMSO 0, geranylgeraniol control 100;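 further: myotubes were challenged with 10 µM simvastatin during compound exposure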

| SMILES | rescue of ATP level |
| --- | --- |
| CCCN1CCN(C(=O)CCCNC(=O)c2ccc(Cl)cc2)CC1 | -1.82% (inactive) |
| Cc1noc(C)c1NC(=O)N[C@@H]1CC[C@H](CCNC(=O)C2CCC2)O[C@@H]1CO | 3.99% (inactive) |
| COc1ccc(NC(=O)CCCC(=O)c2ccccc2)cc1 | 4.33% (inactive) |
| Cc1nn(Cc2ccccc2Cl)c(C)c1NC(=O)Cn1nc([N+](=O)[O-])c(Cl)c1C | 13.1% (inactive) |
| Cn1c(=O)n(C)c2cc(/C=N/NC(=O)c3cccc(Br)c3)ccc21 | 70.7% (active) |
| CCCNC(=O)Nc1ccc2c(c1)C(=O)N(C)C[C@@H](OC)[C@@H](C)CN(C)[C@@H](C)CO2 | 0.886% (inactive) |
| CC1CCN(c2nc3c(c(=O)[nH]c(=O)n3C)n2CCCc2ccccc2)CC1 | 144% (active) |
| COc1ccc(NC(=O)N(C)C[C@H]2Oc3c(NC(=O)Nc4cccc5ccccc45)cccc3C(=O)N([C@H](C)CO)C[C@@H]2C)cc1 | 75.6% (active) |
| COC(=O)c1ccc(CN2C(=O)NC(c3ccccc3)(c3ccccc3)C2=O)o1 | 1.69% (inactive) |
| COc1cccc(S(=O)(=O)N[C@H]2C=C[C@H](CC(=O)NC3Cc4ccccc4C3)O[C@@H]2CO)c1 | 4.32% (inactive) |
| CC(C)(C)OC(=O)Nc1ccc([C@@H](NC(=O)OC(C)(C)C)C(=O)OC(C)(C)C)cc1 | 83.1% (active) |
| COCC(=O)Nc1ccc2c(c1)[C@H]1C[C@H](CC(=O)NCc3cccnc3)O[C@H](CO)[C@H]1O2 | -1.76% (inactive) |
| CO[C@H]1CN(C)C(=O)c2cc(NC(=O)C3CCOCC3)ccc2OC[C@@H](C)N(Cc2cccnc2)C[C@@H]1C | 11.4% (inactive) |
| CN1C(=O)c2cc(NS(=O)(=O)c3ccc(F)cc3)ccc2OC[C@@H]2O[C@@H](CC(=O)O)CC[C@H]21 | 1.01% (inactive) |
| C[C@@H]1CN([C@@H](C)CO)C(=O)Cc2cc(NC(=O)CCN3CCOCC3)ccc2O[C@H]1CN(C)S(=O)(=O)c1ccccc1 | -6.12% (inactive) |
| CC(=O)N1CCN(c2ccccc2NC(=S)NC(=O)c2cc3ccccc3o2)CC1 | 12.9% (inactive) |
| O=C(N[C@H]1CC[C@@H](CCn2cc(Cc3ccccc3)nn2)O[C@H]1CO)c1cnccn1 | -1.98% (inactive) |
| CC(C)(C)OC(=O)N[C@H](C(=O)OC(C)(C)C)c1ccc(Br)cc1 | -4.69% (inactive) |
| C[C@@H]1CCCCO[C@@H](CN(C)C(=O)NC2CCCCC2)[C@H](C)CN([C@H](C)CO)C(=O)c2cc(NC(=O)Nc3cccc4ccccc34)ccc2O1 | -71% (inactive) |
| CCCC(=O)Nc1ccc2c(c1)C(=O)N(C)C[C@@H](OC)[C@@H](C)CN(Cc1cncnc1)[C@@H](C)CO2 | -0.178% (inactive) |
| COCC(=O)Nc1ccc2c(c1)OC[C@H](C)NC[C@@H](C)[C@H](OC)CN(C)C2=O | 7.72% (inactive) |
| COc1ccc(C(=O)Nc2ccc3c(c2)OC[C@H](C)N(C(C)=O)C[C@@H](C)[C@@H](OC)CN(C)C3=O)cc1 | -4.78% (inactive) |
| COc1ccc(NC(=O)N(C)C[C@H]2Oc3ccc(N(C)C)cc3C(=O)N([C@H](C)CO)C[C@H]2C)cc1 | 34.1% (inactive) |

| SMILES | rescue of ATP level |
| --- | --- |
| CCCNC(=O)N[C@@H]1C=C[C@H](CC(=O)NC2CCC2)O[C@H]1CO | 1.32% (inactive) |
| C[C@H]1CN([C@@H](C)CO)C(=O)c2cc(NC(=O)C3CCCCC3)ccc2O[C@H]1CN(C)C(=O)Nc1ccccc1 | 6.29% (inactive) |
| CS(=O)(=O)c1ccc(C(=O)NNC(=O)c2cccs2)cc1 | 19.1% (inactive) |
| CS(=O)(=O)Nc1ccc2c(c1)[C@H]1C[C@@H](CC(=O)NCCc3ccccc3)O[C@@H](CO)[C@H]1O2 | 3.14% (inactive) |
| Cc1noc(C)c1NC(=O)Nc1ccc2c(c1)CC(=O)N([C@@H](C)CO)C[C@H](C)[C@H](CN(C)S(=O)(=O)c1c(C)noc1C)O2 | -4.37% (inactive) |
| C[C@@H]1CN([C@H](C)CO)C(=O)Cc2cc(NC(=O)Cn3cnnn3)ccc2O[C@H]1CN(C)CC1CCCCC1 | 19.6% (inactive) |
| C[C@@H]1CN([C@H](C)CO)C(=O)Cc2cc(NC(=O)CCC(F)(F)F)ccc2O[C@@H]1CN(C)Cc1ccncc1 | -15.3% (inactive) |
| COC(=O)Nc1ccc(S(=O)(=O)Nc2cc(OC)nc(OC)n2)cc1 | -0.957% (inactive) |
| CO[C@@H]1CN(C)C(=O)c2ccc(NC(=O)c3ccc(F)cc3)cc2OC[C@H](C)NC[C@@H]1C | -3.77% (inactive) |
| Cc1cc(NC(=O)c2cc(-c3cccs3)on2)nn1Cc1ccc(Cl)cc1 | 143% (active) |
| COc1ccccc1NC(=O)N1C[C@H](O)COC[C@H]2O[C@H](CC(=O)NCCc3ccccc3)CC[C@@H]21 | -6.91% (inactive) |
| COc1ccccc1CNC(=O)C1CCN(c2nc3ccccc3o2)CC1 | 15.8% (inactive) |
| O=C(O)c1ccccc1NC(=S)NC(NC(=O)c1ccccc1[N+](=O)[O-])C(Cl)(Cl)Cl (stereo unspecified) | 108% (active) |
| O=C(Nc1ccccc1F)N[C@@H]1CC[C@H](CC(=O)N2CCCCC2)O[C@H]1CO | 4.38% (inactive) |
| CCS(=O)(=O)Nc1ccc2c(c1)C(=O)N(C)[C@@H]1CC[C@H](CC(=O)N[C@H]3CCN(Cc4ccccc4)C3)O[C@@H]1CO2 | 10.9% (inactive) |
| C[C@@H]1CN([C@H](C)CO)C(=O)Cc2cc(NC(=O)Cn3cnnn3)ccc2O[C@H]1CN(C)Cc1ccc(Cl)c(Cl)c1 | 18.5% (inactive) |
| O=C(C[C@@H]1CC[C@@H]2[C@H](COC[C@H](O)CN2CC2CCOCC2)O1)NCC1CCCCC1 | 1.6% (inactive) |
| Cc1ccc(C2(c3ccc(C)cc3)NC(=O)N(Cc3c(C)noc3C)C2=O)cc1 | 195% (active) |
| C[C@@H]1CN([C@@H](C)CO)C(=O)c2cccc(NC(=O)Nc3ccc(F)cc3)c2O[C@H]1CN(C)C(=O)Nc1ccc(F)cc1 | 18.2% (inactive) |
| O=C(Nc1cc(C(F)(F)F)ccc1Cl)c1cc2nc3c(c(C(F)(F)F)n2n1)CCCC3 | -15% (inactive) |
| COc1ccc(C#Cc2cnc3c(c2)C(=O)N([C@H](C)CO)C[C@@H](C)[C@H](CN(C)C(=O)Nc2cccc(OC)c2)O3)cc1 | 114% (active) |
| COc1ccc(NC(=O)N(C)C[C@@H]2Oc3c(NC(=O)Nc4cccc5ccccc45)cccc3C(=O)N([C@@H](C)CO)C[C@H]2C)cc1 | 15.2% (inactive) |
| C[C@H]1CN([C@@H](C)CO)C(=O)Cc2cc(NC(=O)CCCCCC(=O)Nc3ccccc3N)ccc2O[C@@H]1CN(C)Cc1ccncc1 | 20.5% (inactive) |
